Assay results from PubChem BioAssay (EPA / NIEHS).
Where “and” joins values, the source holds several entries; their conditions need not be identical. Equal entries are not always repeated. Records with an inconclusive call do not appear. Some structures have more than one record in an assay (separate samples or runs), and their calls can disagree. Calls of active or inactive are those of the source. How the source made its calls, unless noted: active means hit-call score of the fitted dose curve at least 0.9, where 1 is the maximum; inactive means score below 0.9.

Columns and labels:
[1] = ATG_NFI_CIS: Attagene CIS-FACTORIAL HepG2 Assay for human Nuclear Factor I (NFI) (AID 2282989); settings: HepG2 cis-regulatory reporter, NFI response element transcription; actives raise or lower the signal
Method in brief: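 After transient transfection of HepG2 with cis-promoter reporter constructs and 24 h dosing, RNA is reverse-transcribed, amplified, 6-FAM end-labelled and HpaI-digested before capillary analysis. Bidirectional curve fitting against DMSO.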

[2] = molecular target: Myc proto-oncogene protein (Homo sapiens) (UniProt P01106); experiment: ATG_Myc_CIS: Attagene CIS-FACTORIAL HepG2 Assay for human Myelocytomatosis (Myc) Proto-Oncogene Transcription Factor (AID 2282990); settings: HepG2, Attagene cis-reporter transcription factor activity; actives raise or lower the signal
Method in brief: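 Cells of the HepG2 human liver line bear multiple cis-driven reporter transcription units. Reporter mRNA after 24 h exposure is reverse-transcribed, amplified, labelled and resolved by capillary electrophoresis, with gain- or loss-of-signal fitting relative to DMSO.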

[3] = ATG_NF_kB_CIS: Attagene CIS-FACTORIAL HepG2 Assay for human Nuclear Factor Kappa B (NF-kB) (AID 2282991); settings: HepG2 Attagene cis-factorial NF-kB reporter mRNA; actives raise or lower the signal
Method in brief: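 Endpoint from a 52-component multiplexed HepG2 reporter panel: cis-regulated transcription units transiently transfected, 24 h dosing, reporter mRNA quantified by RT-PCR and capillary electrophoresis, scored as increase or decrease against DMSO.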

[4] = ATG_NRF2_ARE_CIS: Attagene CIS-FACTORIAL HepG2 Assay for human Nuclear Factor Erythroid 2 Related Factor 2 (NFR2) response to Antioxidant Response Elements (ARE) (AID 2282992); settings: HepG2 Attagene ARE/NRF2 reporter, transcription factor activity; actives raise or lower the signal
Method in brief: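 Multiplexed reporter mRNA profiling in HepG2 after a 24 h chemical exposure. Curves fitted in both directions relative to DMSO negative control.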

[5] = ATG_Oct_MLP_CIS: Attagene CIS-FACTORIAL HepG2 Assay for human Octamer-Binding Transcription Factor (Oct) (AID 2282993); settings: HepG2 Attagene cis-factorial Oct reporter, mRNA; actives raise or lower the signal
Method in brief: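 Cells of the HepG2 line express promoter-controlled reporter sequences whose mRNA levels, after 24 h treatment, are measured by RT-PCR and capillary electrophoresis. Increases and decreases are scored relative to DMSO.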

[6] = molecular target: Cellular tumor antigen p53 (Homo sapiens) (UniProt P04637); experiment: ATG_p53_CIS: Attagene CIS-FACTORIAL HepG2 Assay for human p53 Transcription Factor (AID 2282994); settings: HepG2 p53 cis-element reporter, Attagene mRNA; actives raise or lower the signal
Method in brief: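 Multiplexed reporter mRNA assay in human HepG2 liver cells; cis-regulated units report endogenous factor activity. Values come from bidirectional curve fitting against DMSO negative control after 24 h treatment.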

[7] = molecular target: human Peroxisome Proliferator-activated Receptor alpha (PPARa), PPARA (gene 5465) (UniProt Q07869); experiment: ATG_PPARa_TRANS: Attagene TRANS-FACTORIAL HepG2 Assay for human Peroxisome Proliferator-activated Receptor alpha (PPARa) (AID 2283001; active means hit-call score of the fitted dose curve at least 0.9, where 1 is the maximum)
Method in brief: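 Read-out is fluorescence of reporter cDNA fragments resolved by capillary electrophoresis after RT-PCR. Human HepG2 liver cells carried transfected PPARa-Gal4 chimera and GAL4-UAS reporter units, treated 24 h; activity scored as increase over DMSO.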

[8] = molecular target: human Peroxisome Proliferator-activated Receptor delta (PPARd), PPARD (gene 5467) (UniProt Q03181); experiment: ATG_PPARd_TRANS: Attagene TRANS-FACTORIAL HepG2 Assay for human Peroxisome Proliferator-activated Receptor delta (PPARd) (AID 2283002; active means hit-call score of the fitted dose curve at least 0.9, where 1 is the maximum)
Method in brief: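 Cell-based TRANS reporter: HepG2, transient MRTU transfection, 24 h exposure. Readout = reporter mRNA (RT-PCR/CE, 6-FAM). Gain-of-signal fit vs DMSO control.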

[9] = molecular target: human Retinoic Acid Receptor beta (RARb), RARB (gene 5915) (UniProt P10826); experiment: ATG_RARb_TRANS: Attagene TRANS-FACTORIAL HepG2 Assay for human Retinoic Acid Receptor beta (AID 2283004; active means hit-call score of the fitted dose curve at least 0.9, where 1 is the maximum)
Method in brief: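 Induction of reporter mRNA from a chimeric RARb-Gal4 construct was measured by RT-PCR, FAM labelling, HpaI digestion and capillary electrophoresis. Measurements followed 24 h compound treatment of transiently transfected human HepG2 liver cells, with DMSO as baseline.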

[10] = molecular target: Retinoic acid receptor alpha (Homo sapiens) (UniProt P10276); experiment: ATG_RARa_TRANS: Attagene TRANS-FACTORIAL HepG2 Assay for human Retinoic Acid Receptor alpha (RARa) (AID 2283005; active means hit-call score of the fitted dose curve at least 0.9, where 1 is the maximum)
Method in brief: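 Reporter transcripts, measured by RT-PCR with fluorescent labeling and capillary electrophoresis after 24 h dosing, reflect activity of an exogenous human RARa–GAL4 fusion in transiently transfected HepG2. Fitted for increase relative to DMSO.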

[11] = molecular target: human Retinoic Acid Receptor gamma (RARg), RARG (gene 5916) (UniProt P13631); experiment: ATG_RARg_TRANS: Attagene TRANS-FACTORIAL HepG2 Assay for human Retinoic Acid Receptor gamma (RARg) (AID 2283009; active means hit-call score of the fitted dose curve at least 0.9, where 1 is the maximum)
Method in brief: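 Transient transfection of HepG2 with multi-reporter constructs, then 24 h chemical treatment. Total RNA isolated, reverse-transcribed, PCR-amplified, fluorescently labelled and resolved by capillary electrophoresis; activity scored as mRNA induction versus DMSO.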

[12] = molecular target: human RAR-related Orphan Receptor beta (RORb), RORB (gene 6096) (UniProt Q92753); experiment: ATG_RORb_TRANS: Attagene TRANS-FACTORIAL HepG2 Assay for human RAR-related Orphan Receptor beta (RORb) (AID 2283010; active means hit-call score of the fitted dose curve at least 0.9, where 1 is the maximum)
Method in brief: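 Readout is reporter-gene mRNA induction, detected as fluorescence after RT-PCR and capillary electrophoresis, fitted for gain of signal against DMSO controls. Transiently transfected HepG2 liver cells carrying GAL4-UAS reporter constructs were treated for 24 hours.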

[13] = BSK_3C_TissueFactor: BioMAP Diversity Plus: 3C Assay for Tissue Factor Biomarker Activity (AID 2282997); settings: BioMAP 3C HUVEC, tissue factor biomarker readout; actives raise or lower the signal
Method in brief: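 Dosing of human umbilical vein endothelial cells preceded a 24 h incubation. Tissue Factor was then read by ELISA, with increases and decreases both scored relative to DMSO controls.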

[14] = BSK_3C_uPAR: BioMAP Diversity Plus: 3C Assay for Urokinase-type plasminogen activator receptor (uPAR) Biomarker Activity (AID 2282998); settings: BioMAP 3C HUVEC, uPAR biomarker ELISA; actives raise or lower the signal
Method in brief: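 Endothelial primary cells of human umbilical vein origin received test chemical; 24 h later uPAR was assayed by ELISA. Fitting was bidirectional, DMSO as negative control.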

[15] = BSK_3C_VCAM1: BioMAP Diversity Plus: 3C Assay for Vascular cell adhesion molecule 1 (VCAM1) Biomarker Activity (AID 2282999); settings: BioMAP 3C HUVEC, VCAM1 ELISA, cytokine-stimulated; actives raise or lower the signal
Method in brief: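 Endothelial cells from human umbilical vein are treated with test chemical. At 24 h, VCAM-1 is measured by ELISA, and responses in either direction are fitted relative to DMSO.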

[16] = BSK_4H_Eotaxin3: BioMAP Diversity Plus: 4H Assay for Eotaxin 3 Biomarker Activity (AID 2283000); settings: primary human endothelial cells (HUVEC); actives raise or lower the signal
Method in brief: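 Human umbilical vein endothelial cells (BSK_4H system) dosed with test chemical; Eotaxin-3 (CCL26) measured by ELISA 24 h after dosing. Bidirectional curve fitting relative to DMSO negative control as baseline.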

[17] = read-out: Intercellular Adhesion Molecule 1 (ICAM1), ICAM1 (gene 3383); experiment: BSK_3C_ICAM1: BioMAP Diversity Plus: 3C Assay for Intercellular Adhesion Molecule 1 (ICAM1) Biomarker Activity (AID 2283003); settings: primary human endothelial cells (HUVEC); actives raise or lower the signal
Method in brief: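 ICAM-1 levels measured by ELISA after HUVEC cultures in the 3C system had been dosed for 24 h. Gain or loss of signal relative to DMSO was fitted in both directions.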

[18] = BSK_3C_Proliferation: Cell Proliferation Assessment in the BioMAP Diversity Plus: 3C Assay (AID 2283006); settings: primary human endothelial cells (HUVEC);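 on AC50: potency may reflect either rise or fall in cell number versus DMSO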
Method in brief: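 Read-out is total protein by SRB absorbance at 560 nm, taken as a proxy for relative cell number. Primary human umbilical vein endothelium cultured below confluence was dosed for 48 h, TCA-fixed and SRB-stained; curves were fitted bidirectionally versus DMSO.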

[19] = molecular target: Nuclear receptor subfamily 1 group I member 2 (Homo sapiens) (UniProt O75469); experiment: ATG_PXR_TRANS: Attagene TRANS-FACTORIAL HepG2 Assay for human Pregnane X Receptor (PXR) (AID 2283008; active means hit-call score of the fitted dose curve at least 0.9, where 1 is the maximum)
Method in brief: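 Measures mRNA induction of a GAL4-UAS-driven reporter in human HepG2 cells transiently expressing PXR fused to Gal4, following 24 h treatment. DMSO served as negative control and baseline.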

[20] = molecular target: Peroxisome proliferator-activated receptor gamma (Homo sapiens) (UniProt P37231); experiment: ATG_PPARg_TRANS: Attagene TRANS-FACTORIAL HepG2 Assay for human Peroxisome Proliferator-activated Receptor-gamma (PPARg) (AID 2283007; active means hit-call score of the fitted dose curve at least 0.9, where 1 is the maximum)
Method in brief: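 Endpoint reflects upward reporter mRNA change versus DMSO controls. Setup: transiently transfected HepG2, GAL4-UAS reporters driven by chimeric NR-Gal4, 24 h incubation, RT-PCR with capillary electrophoresis read-out.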

Measured: AC50

Chain of Myc proto-oncogene protein (Homo sapiens) (P01106 whole entry, looked up): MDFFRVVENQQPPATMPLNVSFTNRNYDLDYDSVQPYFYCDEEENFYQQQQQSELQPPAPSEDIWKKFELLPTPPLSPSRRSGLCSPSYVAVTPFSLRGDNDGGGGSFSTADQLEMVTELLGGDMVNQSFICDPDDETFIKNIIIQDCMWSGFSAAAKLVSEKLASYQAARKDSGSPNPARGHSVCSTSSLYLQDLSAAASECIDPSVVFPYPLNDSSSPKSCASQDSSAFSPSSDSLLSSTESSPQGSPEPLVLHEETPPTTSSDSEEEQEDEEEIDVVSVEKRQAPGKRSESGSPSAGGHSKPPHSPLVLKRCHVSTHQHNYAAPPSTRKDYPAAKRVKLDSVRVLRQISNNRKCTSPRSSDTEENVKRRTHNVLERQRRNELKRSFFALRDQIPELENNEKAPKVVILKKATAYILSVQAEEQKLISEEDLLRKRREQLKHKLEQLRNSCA
Chain of Peroxisome proliferator-activated receptor gamma (Homo sapiens) (P37231 whole entry, looked up, the tested form may be a part): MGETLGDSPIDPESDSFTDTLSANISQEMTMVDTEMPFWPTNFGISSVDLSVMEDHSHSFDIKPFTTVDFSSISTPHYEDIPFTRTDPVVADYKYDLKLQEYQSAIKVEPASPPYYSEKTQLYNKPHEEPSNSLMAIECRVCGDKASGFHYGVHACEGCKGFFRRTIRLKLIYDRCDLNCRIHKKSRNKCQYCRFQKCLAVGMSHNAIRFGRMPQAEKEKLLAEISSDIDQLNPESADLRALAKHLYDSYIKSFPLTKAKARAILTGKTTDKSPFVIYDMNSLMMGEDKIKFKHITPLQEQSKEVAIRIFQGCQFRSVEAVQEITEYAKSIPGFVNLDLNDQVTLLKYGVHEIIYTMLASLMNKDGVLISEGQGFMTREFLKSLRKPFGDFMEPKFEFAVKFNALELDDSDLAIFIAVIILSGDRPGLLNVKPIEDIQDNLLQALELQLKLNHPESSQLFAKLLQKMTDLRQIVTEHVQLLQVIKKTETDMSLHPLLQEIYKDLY
Chain of Retinoic acid receptor alpha (Homo sapiens) (P10276 whole entry, looked up, the tested form may be a part): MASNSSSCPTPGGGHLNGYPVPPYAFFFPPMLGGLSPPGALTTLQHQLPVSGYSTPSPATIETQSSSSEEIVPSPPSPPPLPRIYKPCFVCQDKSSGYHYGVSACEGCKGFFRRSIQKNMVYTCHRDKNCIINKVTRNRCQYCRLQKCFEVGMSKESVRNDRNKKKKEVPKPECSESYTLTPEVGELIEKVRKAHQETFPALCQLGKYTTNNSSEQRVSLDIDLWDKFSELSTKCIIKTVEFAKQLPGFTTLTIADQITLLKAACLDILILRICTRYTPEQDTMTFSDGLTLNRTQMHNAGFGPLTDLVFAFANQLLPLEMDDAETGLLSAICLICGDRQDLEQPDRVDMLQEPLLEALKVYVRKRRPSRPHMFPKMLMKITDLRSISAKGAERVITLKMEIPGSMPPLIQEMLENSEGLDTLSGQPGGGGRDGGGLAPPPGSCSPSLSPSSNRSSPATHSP
Chain of human Peroxisome Proliferator-activated Receptor alpha (PPARa), PPARA (gene 5465) (Q07869 whole entry, looked up, the tested form may be a part): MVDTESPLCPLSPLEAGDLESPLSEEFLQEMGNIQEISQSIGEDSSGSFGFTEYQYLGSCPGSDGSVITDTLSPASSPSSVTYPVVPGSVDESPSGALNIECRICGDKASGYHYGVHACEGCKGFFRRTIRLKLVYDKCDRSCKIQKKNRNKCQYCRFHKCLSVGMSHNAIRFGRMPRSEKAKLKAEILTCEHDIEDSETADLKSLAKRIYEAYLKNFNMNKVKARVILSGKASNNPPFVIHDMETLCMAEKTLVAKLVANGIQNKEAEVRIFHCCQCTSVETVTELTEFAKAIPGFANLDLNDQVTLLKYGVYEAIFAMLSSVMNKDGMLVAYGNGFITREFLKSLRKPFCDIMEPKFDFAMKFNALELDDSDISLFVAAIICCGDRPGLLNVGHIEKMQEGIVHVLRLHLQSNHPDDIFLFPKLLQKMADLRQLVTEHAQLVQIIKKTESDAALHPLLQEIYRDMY
Chain of human Retinoic Acid Receptor beta (RARb), RARB (gene 5915) (P10826 whole entry, looked up, the tested form may be a part): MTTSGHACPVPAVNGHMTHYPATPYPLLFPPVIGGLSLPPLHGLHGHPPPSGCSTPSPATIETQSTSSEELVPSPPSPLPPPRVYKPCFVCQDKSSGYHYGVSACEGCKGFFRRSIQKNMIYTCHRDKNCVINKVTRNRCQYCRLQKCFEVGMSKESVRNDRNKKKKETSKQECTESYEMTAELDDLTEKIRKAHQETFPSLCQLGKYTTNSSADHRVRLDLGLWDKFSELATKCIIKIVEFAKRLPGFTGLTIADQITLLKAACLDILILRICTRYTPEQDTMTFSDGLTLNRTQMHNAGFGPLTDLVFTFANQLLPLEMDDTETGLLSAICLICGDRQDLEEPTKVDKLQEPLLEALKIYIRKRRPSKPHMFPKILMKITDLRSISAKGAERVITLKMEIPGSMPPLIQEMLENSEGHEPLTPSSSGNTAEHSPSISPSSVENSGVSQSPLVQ
Chain of human Peroxisome Proliferator-activated Receptor delta (PPARd), PPARD (gene 5467) (Q03181 whole entry, looked up): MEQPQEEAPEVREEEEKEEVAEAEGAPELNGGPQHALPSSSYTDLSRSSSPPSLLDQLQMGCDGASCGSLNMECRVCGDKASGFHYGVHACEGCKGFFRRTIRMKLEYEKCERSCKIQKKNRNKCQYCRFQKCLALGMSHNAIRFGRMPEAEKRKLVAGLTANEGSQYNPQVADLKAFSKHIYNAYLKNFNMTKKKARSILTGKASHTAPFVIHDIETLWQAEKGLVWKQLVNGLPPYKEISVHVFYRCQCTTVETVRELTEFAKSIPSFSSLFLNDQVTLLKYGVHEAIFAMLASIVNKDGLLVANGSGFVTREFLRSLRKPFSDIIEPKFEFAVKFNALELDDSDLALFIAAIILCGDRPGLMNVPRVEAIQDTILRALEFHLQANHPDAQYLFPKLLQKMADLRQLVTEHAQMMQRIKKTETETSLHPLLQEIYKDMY
Chain of Nuclear receptor subfamily 1 group I member 2 (Homo sapiens) (O75469 whole entry, looked up, the tested form may be a part): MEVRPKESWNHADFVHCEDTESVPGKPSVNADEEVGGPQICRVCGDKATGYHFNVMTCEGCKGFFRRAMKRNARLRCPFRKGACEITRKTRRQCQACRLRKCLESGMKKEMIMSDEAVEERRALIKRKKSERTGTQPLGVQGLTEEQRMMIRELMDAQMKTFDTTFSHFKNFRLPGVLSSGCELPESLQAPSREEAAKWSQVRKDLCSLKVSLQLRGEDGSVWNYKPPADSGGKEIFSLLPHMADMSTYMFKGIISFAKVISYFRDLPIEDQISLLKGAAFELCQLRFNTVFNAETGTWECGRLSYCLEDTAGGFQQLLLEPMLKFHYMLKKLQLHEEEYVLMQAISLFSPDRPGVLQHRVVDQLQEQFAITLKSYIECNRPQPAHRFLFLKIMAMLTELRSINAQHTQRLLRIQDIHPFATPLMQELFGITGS
Chain of Cellular tumor antigen p53 (Homo sapiens) (P04637 whole entry, looked up): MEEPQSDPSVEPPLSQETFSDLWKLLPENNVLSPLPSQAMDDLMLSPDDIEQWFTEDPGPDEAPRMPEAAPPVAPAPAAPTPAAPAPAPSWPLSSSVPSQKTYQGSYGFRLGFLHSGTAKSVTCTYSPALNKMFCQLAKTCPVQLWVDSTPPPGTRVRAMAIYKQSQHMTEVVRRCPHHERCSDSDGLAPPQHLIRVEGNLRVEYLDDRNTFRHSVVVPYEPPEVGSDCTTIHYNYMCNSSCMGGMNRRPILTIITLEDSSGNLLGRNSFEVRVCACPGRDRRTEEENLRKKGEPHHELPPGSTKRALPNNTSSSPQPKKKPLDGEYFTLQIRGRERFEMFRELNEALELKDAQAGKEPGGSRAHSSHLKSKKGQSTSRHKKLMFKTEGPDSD
Chain of human RAR-related Orphan Receptor beta (RORb), RORB (gene 6096) (Q92753 whole entry, looked up, the tested form may be a part): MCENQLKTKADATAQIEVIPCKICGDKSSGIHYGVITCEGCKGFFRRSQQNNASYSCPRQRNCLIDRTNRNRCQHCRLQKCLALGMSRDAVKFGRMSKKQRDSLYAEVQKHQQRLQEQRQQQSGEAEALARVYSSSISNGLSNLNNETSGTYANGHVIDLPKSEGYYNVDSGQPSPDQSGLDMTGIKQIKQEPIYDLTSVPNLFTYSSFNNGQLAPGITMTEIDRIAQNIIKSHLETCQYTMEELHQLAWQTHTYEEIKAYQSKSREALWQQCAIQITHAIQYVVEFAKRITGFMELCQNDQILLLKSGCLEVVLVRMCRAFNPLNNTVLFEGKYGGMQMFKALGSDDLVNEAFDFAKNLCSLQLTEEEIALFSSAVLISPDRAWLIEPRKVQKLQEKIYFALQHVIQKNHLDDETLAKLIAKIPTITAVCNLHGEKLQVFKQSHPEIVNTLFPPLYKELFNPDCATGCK
Chain of human Retinoic Acid Receptor gamma (RARg), RARG (gene 5916) (P13631 whole entry, looked up): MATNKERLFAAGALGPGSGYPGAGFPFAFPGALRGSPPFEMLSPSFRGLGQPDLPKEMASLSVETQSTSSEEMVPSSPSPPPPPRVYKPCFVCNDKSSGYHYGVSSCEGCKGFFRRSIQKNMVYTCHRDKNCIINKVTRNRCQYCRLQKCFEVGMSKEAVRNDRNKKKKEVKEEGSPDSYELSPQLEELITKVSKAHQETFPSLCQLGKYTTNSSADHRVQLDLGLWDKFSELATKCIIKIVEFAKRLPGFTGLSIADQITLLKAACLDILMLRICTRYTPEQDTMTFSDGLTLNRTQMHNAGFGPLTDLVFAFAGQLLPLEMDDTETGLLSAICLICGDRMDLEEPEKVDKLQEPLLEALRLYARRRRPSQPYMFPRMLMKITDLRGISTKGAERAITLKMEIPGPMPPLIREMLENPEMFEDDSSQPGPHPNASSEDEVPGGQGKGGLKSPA

O=C(O)CN(CCCN(CC(=O)O)CC(=O)O)CC(=O)O
active: [4] 6.54 µM
inactive: [1] | [2] | [3] | [5] | [6] | [7] | [8] | [9] | [10] | [11] | [12]

NC(=NCCCCCCN=C(N)/N=C(\N)Nc1ccc(Cl)cc1)/N=C(\N)Nc1ccc(Cl)cc1
inactive: [1] | [2] | [4] | [5] | [6] | [7] | [8] | [19] | [12]
active: [2] 90.5 µM and 24.6 µM | [4] 2.26 µM | [5] 23.5 µM | [6] 8.29 µM and 8.25 µM | [13] 4.88 µM | [14] 2.61 µM | [15] 7.92 µM | [16] 5.53 µM | [8] 24.5 µM | [17] 10.5 µM | [18] 4.95 µM

CCC(=O)O
inactive: [1] | [2] | [3] | [4] | [5] | [6] | [7] | [8] | [10] | [20] | [19]

CC[N+](CC)(CC)Cc1ccccc1
inactive: [1] | [2] | [3] | [4] | [5] | [6] | [13] | [14] | [15] | [16] | [8] | [17] | [9] | [10] | [18] | [19] | [11] | [12]

CC1=NN(c2ccccc2)C(=O)C1
active: [13] 4.46 µM | [20] 57.1 µM and 17.3 µM
inactive: [1] | [2] | [3] | [4] | [5] | [6] | [14] | [15] | [16] | [7] | [8] | [17] | [10] | [18] | [19] | [12]

O=C(O)CCC(F)(F)C(F)(F)C(F)(F)C(F)(F)C(F)(F)F
inactive: [1] | [2] | [3] | [4] | [5] | [6] | [13] | [14] | [15] | [16] | [7] | [8] | [17] | [18] | [20] | [19] | [12]
active: [20] 82.5 µM

Cc1ccc2ccc3ccc(C)cc3c2c1
active: [4] 61.3 µM | [19] 14.4 µM
inactive: [1] | [2] | [3] | [5] | [6] | [7] | [8] | [9] | [20] | [12]
